A selection: hits, their analogues and other compounds. The true share with any hit is near 2.2%.
S2 tox: cell viability loss in ATXN counter-screen | S2 cells (HEK-293 line with an ATXN2-luciferase reporter) viability, CellTiter-Fluor protease fluorescence, 24 h | Potency, µM (highest dose often 56.7 µM), hits mostly cytotoxic | actives 0.49% (n = 400,000); also: nearly all actives have a fitted effect of over 40% in size
ATXN2 expr inh: inhibitors of ATXN2 expression. actives 0.72% (n = 360,000). Potency, µM (titrated, usually from 57 µM), actives largely listed as inhibitors. AID 1745845. HEK-293 ATXN2-luciferase reporter, luminescence, 24 h; also: nearly all actives have a fitted effect of over 55% in size
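qHTS (up to 57 uM final) was run with 24 h compound exposure of reporter cells at 37 °C. Each well was multiplexed: SteadyGlo luminescence measured ATXN2-luciferase expression after a fluorogenic Gly-Phe-AFC viability readout (25 uM final).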
TGFb inhibitor: TGF-b pathway inhibition. AID 588855. actives 1.2% (n = 410,000). HepG2 CAGA-GFP TGF-b/SMAD3 reporter, GFP fluorescence, 18 h; TGF-beta stimulated, 500 pg/mL final. Potency, µM (series often up to 46.1 µM), actives largely listed as inhibitors; also: nearly all actives have a fitted effect of over 65% in size
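Inhibition of TGF-beta-driven CAGA-GFP reporter expression in HEPG2 cells is measured by cellular GFP fluorescence after 18 h stimulation with 500 pg/mL recombinant TGF-beta in 1% FBS medium at 37 degrees C.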
IDH1 R132H inh: blocks human mutant IDH1 R132H enzyme; AID 602179; IDH1-R132H enzyme, NADPH consumption, diaphorase/resazurin fluorescence; O75874; Potency, µM (series often up to 76.6 µM), usual class: inhibitors; actives 0.093% (n = 390,000); also: nearly all actives have a fitted effect of over 65% in size
Target sequence (O75874 whole entry R132H, stated change not applied): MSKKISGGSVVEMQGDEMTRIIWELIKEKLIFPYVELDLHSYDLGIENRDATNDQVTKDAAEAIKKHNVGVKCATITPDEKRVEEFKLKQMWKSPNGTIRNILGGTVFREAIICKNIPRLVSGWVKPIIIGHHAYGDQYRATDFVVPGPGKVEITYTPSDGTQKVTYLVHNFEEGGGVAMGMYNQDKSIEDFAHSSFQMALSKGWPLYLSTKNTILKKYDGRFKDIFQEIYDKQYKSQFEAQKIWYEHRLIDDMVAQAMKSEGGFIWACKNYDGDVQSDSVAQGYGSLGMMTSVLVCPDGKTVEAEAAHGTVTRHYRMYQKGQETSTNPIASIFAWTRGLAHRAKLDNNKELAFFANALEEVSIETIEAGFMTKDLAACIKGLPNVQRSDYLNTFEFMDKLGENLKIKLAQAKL
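IDH1-R132H (0.5 ug/mL dispensed) in pH 7.5 Tris buffer was preincubated 30 min with compound, then given a substrate mix of 0.016 mM NADPH and 2 mM alpha-KG for 80 min at room temperature; remaining NADPH was read by diaphorase/resazurin fluorescence.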
HepG2 viability: kills HepG2 cells in TGF-b inhibitor counter-screen. Potency, µM (doses to about 46.1 µM), actives largely listed as cytotoxic. HepG2 CAGA-GFP viability, ATP luminescence, 18 h. actives 0.76% (n = 410,000)
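CellTiter-Glo luminescence gave cytotoxicity after 18 hours at 37 degrees C. The cells were HepG2 CAGA-GFP in 1% FBS DMEM, stimulated with 500 pg/mL TGF-beta after compound addition. %Activity was normalised to no-cell wells (complete cell-killing) and DMSO (no toxicity), and curves were fitted and classified.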
LDHA inh: blocks human lactate dehydrogenase A; AID 1347041; purified LDHA, NADH/diaphorase-resazurin fluorescence; hits give low values; actives 0.15% (n = 480,000); P00338; activity change, % (values are at about 110 or 230 µM); in the data active = activity change below about -30%; inconclusive = mostly about -25% to -30%
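Human LDH5 (2 nM) was incubated with 0.06 mM NADH and 0.2 mM pyruvate for 5 min at room temperature in Tris pH 7.4. Remaining NADH was coupled through diaphorase/resazurin, and resorufin fluorescence was read at 0 and 20 min.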
Of the large screens only hits and unclear results are named; the others gave an inactive call; ! = not active in a repeat. Unless noted, calls follow the shape of the dose curve; as a rule, active = well fitted curve in the direction sought with a large enough effect; inconclusive = small, poorly fitted or top-dose-only effect, or another doubt; inactive = no such curve, though single readings can be large; an effect the other way counts as inactive or inconclusive.

COc1ccc(CCCC(=O)N/N=C/c2cccc(OC)c2O)cc1C	ATXN2 expr inh 12.6µM, TGFb inhibitor inconclusive
CCc1ccccc1NC(=O)c1ccc(Cn2nc(N3CCN(c4ccccc4)CC3)ccc2=O)o1	S2 tox inconclusive, ATXN2 expr inh 20µM, TGFb inhibitor inconclusive
Cc1ccn2c(Nc3ccccc3C)c(-c3cccnc3)nc2c1	S2 tox inconclusive
CC(C)C[C@H]1CNC(=O)C(=O)N1C[C@H]1CCCN1C[C@H](CC(C)C)N1C[C@H](Cc2ccccc2)N(CC2CCCCC2)C(=O)C1=O	none (no result: TGFb inhibitor, IDH1 R132H inh, HepG2 viability)
O=C(Nc1ccc(Cl)cc1)Nc1cccc(C(=O)O)c1	ATXN2 expr inh 8.9µM
Cn1c(=O)c2c(-c3ccccc3)n3c(c2n(C)c1=O)C(c1coc2ccccc2c1=O)OCC3 (centres undefined)	none (no result: S2 tox, ATXN2 expr inh, TGFb inhibitor, IDH1 R132H inh, HepG2 viability)
CC(=O)c1c(C)[nH]c(C(=O)Nc2ccc(Cl)c(S(=O)(=O)N(C)C)c2)c1C	none (no result: ATXN2 expr inh)
O=[N+]([O-])c1ccccc1-c1ccc(/C=N/O)o1	none (no result: S2 tox, ATXN2 expr inh, TGFb inhibitor, IDH1 R132H inh, HepG2 viability)
CC(=O)NCc1ccc(C(=O)CCl)s1	ATXN2 expr inh inconclusive, TGFb inhibitor inconclusive, HepG2 viability 11µM (no result: S2 tox)
COc1cc(OC)c(NC2=CC(=O)C(=O)c3ccccc32)cc1Cl	S2 tox 18µM, TGFb inhibitor inconclusive (no result: ATXN2 expr inh)
O=S(=O)(c1cccc2cnccc12)N1CCCNCC1	ATXN2 expr inh 25.1µM!
COc1cc2c(-c3ccccc3)c(C)oc2cc1/C=N/NC(N)=S	TGFb inhibitor inconclusive, HepG2 viability 6.31µM (no result: ATXN2 expr inh)
Cc1cc(Br)cn2c(Cc3ccccc3C(F)(F)F)c(-c3ccccc3)nc12	none (no result: TGFb inhibitor, IDH1 R132H inh, HepG2 viability)
CCOc1cc(C(=O)OC(C)C(N)=O)ccc1OC (centres undefined)	none (no result: S2 tox, ATXN2 expr inh, TGFb inhibitor, IDH1 R132H inh, HepG2 viability)
Cc1cc(C)c2nc(N3C(=O)C(O)=C(C(=O)c4ccco4)C3c3cccc(O)c3)sc2c1 (centres undefined)	S2 tox inconclusive, TGFb inhibitor inconclusive, IDH1 R132H inh 36.9µM
OC(C#CCCN1CCCCC1)(c1ccccc1)C1CCCCC1 (centres undefined)	none
Cc1cc2nc[nH]c(=O)n2n1	none (no result: ATXN2 expr inh)
CC1(C)C[C@H](O)[C@]2(CO)[C@H](O)C[C@]3(C)C(=CCC4[C@@]5(C)CC[C@H](O)C(C)(C)C5CC[C@]43C)[C@@H]2C1 (some centres undefined)	S2 tox inconclusive, ATXN2 expr inh inconclusive, TGFb inhibitor inconclusive, HepG2 viability 11.2µM
O=C(c1ccc(Cl)cc1)C(CN1CCCCCC1)c1ccccc1 (centres undefined)	none (no result: S2 tox, ATXN2 expr inh, TGFb inhibitor, IDH1 R132H inh, HepG2 viability)
O=C(CCl)N(Cc1ccccc1)c1ccccc1	TGFb inhibitor 13µM, HepG2 viability 13µM
Cc1ccc(C)c(N2CCN(S(=O)(=O)c3ccc4c(c3)CCCN4C(=O)C3CCC3)CC2)c1	none
O=C1Nc2cc(C(=O)NCCCN3CCCC3)ccc2S/C1=C\c1ccccc1	S2 tox inconclusive, TGFb inhibitor inconclusive, HepG2 viability 16µM (no result: ATXN2 expr inh)
COc1ccccc1Cc1c(C2CCCCC2)nc2ccc(C)cn12	ATXN2 expr inh inconclusive, TGFb inhibitor 16µM (no result: S2 tox, IDH1 R132H inh)
CCCCOc1ccc(C(=O)CCN2CCOCC2)cc1	ATXN2 expr inh 18.9µM, TGFb inhibitor inconclusive (no result: S2 tox)
COc1ccc(S(=O)(=O)Nc2ccc3c(c2)CCC3)cc1	TGFb inhibitor 11.2µM
O=C(O)c1ccc(N=Cc2c(O)ccc3oc4c(c23)CCCC4)cc1	TGFb inhibitor inconclusive (no result: ATXN2 expr inh)
O=C(Cn1c(-c2cccs2)cc2ccccc21)NCCCN1CCN(c2cccc(Cl)c2)CC1	S2 tox inconclusive, ATXN2 expr inh inconclusive, TGFb inhibitor 13µM
Cc1[nH]c2ccccc2c1C(c1ccccn1)N1CCCC1 (centres undefined)	none
O=C(C=Cc1ccccc1)CC(c1ccccc1)N1CCOCC1 (centres undefined)	ATXN2 expr inh inconclusive, TGFb inhibitor inconclusive, HepG2 viability 13µM (no result: S2 tox)
CC(CNC(=O)c1ccc(CSc2nc3ccncc3n2Cc2cccc(F)c2)cc1)c1ccccc1 (centres undefined)	S2 tox inconclusive, TGFb inhibitor 10µM
COc1ccccc1N1CCN(C(=O)C2CCCN(S(=O)(=O)c3ccc4c(c3)CCCN4C(C)=O)C2)CC1 (centres undefined)	S2 tox inconclusive, ATXN2 expr inh 18µM!, TGFb inhibitor inconclusive
c1ccc(CCNc2ncnc3scc(C4COc5ccccc5O4)c23)cc1 (centres undefined)	TGFb inhibitor 15.8µM
O=C(O)c1ccccc1NS(=O)(=O)c1cccc(-n2sc3ccccc3c2=O)c1	LDHA inh -70.7
O=C(NC(CSCc1ccccc1)C(=O)N/N=C/c1ccc(O)cc1O)c1ccc([N+](=O)[O-])cc1 (centres undefined)	ATXN2 expr inh 3.2µM, TGFb inhibitor inconclusive, IDH1 R132H inh inconclusive
CCC(=O)NCc1ccc(-c2nc3ccccc3s2)cc1	LDHA inh -31 (no result: S2 tox, ATXN2 expr inh, TGFb inhibitor, IDH1 R132H inh, HepG2 viability)
NC(=O)C1CCN(C2=C(NS(=O)(=O)c3ccc(Cl)cc3)C(=O)c3ccccc3C2=O)CC1	S2 tox inconclusive, TGFb inhibitor 11µM (no result: ATXN2 expr inh)
COc1ccccc1NC(=O)/C=C1\SCC(=O)N1C	none
C#CCN(C[C@@H]1[C@@H](OC(=O)NC2CC2)[C@@H](OC(=O)NC2CC2)CN(C(=O)OC(C)C)N1C(=O)OC(C)C)S(=O)(=O)c1ccc(C)cc1	S2 tox inconclusive
Cc1ccc(S(=O)(=O)CCC(=O)c2ccc(F)cc2)cc1	TGFb inhibitor inconclusive
COC(=O)Cc1c(C)c2ccc(O)cc2oc1=O	LDHA inh -30.5 (no result: S2 tox, ATXN2 expr inh, TGFb inhibitor, IDH1 R132H inh, HepG2 viability)
CC(C)(C)C(=O)NC(Nc1cccc2cccnc12)C(Cl)(Cl)Cl (centres undefined)	TGFb inhibitor inconclusive
O=S(=O)(Nc1ccc(C(O)(C(F)(F)F)C(F)(F)F)cc1)c1ccc(Cl)c2nonc12	ATXN2 expr inh 17.8µM, TGFb inhibitor inconclusive, HepG2 viability 20µM (no result: S2 tox, IDH1 R132H inh)
COC(=O)/C(=C\c1cc(OC)c(OC)c(OC)c1)c1nc2ccccc2[nH]1	none
Fc1ccccc1-c1ccc(/C=N/Nc2nc3ccccc3[nH]2)o1	TGFb inhibitor 12.6µM (no result: ATXN2 expr inh)
O=C(CN1CCN(S(=O)(=O)c2ccc(F)cc2)CC1)NC1CCCC1	none
CCCCCc1ccc(C(=O)O)nc1	none (no result: S2 tox, ATXN2 expr inh, TGFb inhibitor, IDH1 R132H inh, HepG2 viability)
COc1cccc2nc3c(C(=O)NCCN(C)C)cccc3cc12	S2 tox inconclusive, ATXN2 expr inh inconclusive, TGFb inhibitor inconclusive
O=C1ON=C(c2ccc([N+](=O)[O-])cc2)/C1=C/c1ccccc1O	LDHA inh -42.6
Cc1cc(C)c(C#N)c(SCC(=O)c2ccccc2)n1	TGFb inhibitor 10µM (no result: S2 tox)
CCCc1c(NC(=O)Nc2ccc(F)cc2)cnn1-c1ccccc1	none (no result: ATXN2 expr inh)
O=C(CCCc1ccccc1)Nc1ccccc1C(F)(F)F	none
COc1ccc(C2CC(c3ccc4ccccc4c3)=NN2C(=O)CNC2CCCCC2)cc1 (centres undefined)	TGFb inhibitor inconclusive, HepG2 viability 13µM (no result: S2 tox, ATXN2 expr inh)

Source: PubChem (National Center for Advancing Translational Sciences (NCATS))
